From PubChem
Compounds with a hit are over-represented: about 20% of the library has one in this group of screens.
Pf growth 96h – inhibits malaria parasite growth, 96 h; Potency, µM (highest dose often 28.7 µM), most hits filed as inhibitors; AID 504834; 6.9% of 320,000 active; P. falciparum luciferase reporter growth, 96 h
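Two-generation exposure (96 h) targets delayed-death phenotype. Reporter parasites carrying integrated firefly luciferase, in red cells at 2% hematocrit and 0.05% parasitemia final, kept at 37 C, 5% CO2; luminescence loss indicates inhibition.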
Shiga toxin inh – inhibitors of Shiga toxin in Vero cells; Vero cells, Shiga toxin protein synthesis inhibition reporter; inhibition, % at 38.7 µM; 9.2% of 290,000 active; in the data active = inhibition mostly above about 28%, no sharp cut-off; inactive = mostly below about 43%
Pf growth 48h – P. falciparum growth inhibition at 48 hours (one generation). P. falciparum luciferase growth in erythrocytes, 48 h. Potency, µM (highest dose often 28.7 µM), most hits filed as inhibitors. 5.9% of 310,000 active. AID 504832
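Cell-based growth assay: transgenic P. falciparum expressing firefly luciferase, cultured in red cells within RPMI 1640 containing 0.5% w/v Albumax, 24 mM bicarbonate and gentamycin. A drop in luciferase activity indicates inhibition.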
Cycloheximide cs – counter-screen hit for Shiga toxin inhibitors, cycloheximide; cell reporter, cycloheximide protein synthesis inhibition counterscreen; max response, %; 12% of 300,000 active; AID 2314; in the data active = max response mostly above about 13%, no sharp cut-off; inactive = mostly below about 14%; also: read at 38.3 µM for the half of the compounds with a filed dose
HCMV inh – human cytomegalovirus inhibition; 4.5% of 410,000 active; activity change, negative = inhibition, % at 57.5 µM; HFF cells, HCMV-luciferase reporter, 72 h; hits give low values; in the data active = activity change below about -60%; inconclusive = no clear call, values can overlap the other calls; inactive = above about -39%
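Luciferase read-out from HCMV-luciferase-infected HFFs (MOI 1 PFU/cell) 72 h post infection at 37C; compounds added after 16 h cell attachment; activity normalized between buffer-only basal and Salinomycin (10uM) inhibitor controls.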
Numbers stand for hits; [ ] = remark or other dose. Unless noted, calls follow the shape of the dose curve; as a rule, active = well fitted inhibition curve with a large enough effect; inconclusive = small, poorly fitted or top-dose-only effect, or another doubt; inactive = no such curve, though single readings can be large or run the other way.

Screening CCOc1ccc2c(c1)C(C)=CC(C)(C)N2C(=O)Nc1ccccc1 returned Pf growth 96h 15µM, Shiga toxin inh inactive and Cycloheximide cs 29.
For COc1cc2ccccc2cc1C(=O)Nc1ccc(Br)cn1 the results were Pf growth 96h inconclusive, Shiga toxin inh inactive, Pf growth 48h inactive, Cycloheximide cs 25.0 and HCMV inh inactive.
CCc1cccc(NC(=O)COc2cc(=O)n(CC)c3ccccc23)c1 was read as HCMV inh inactive.
O=C(Nc1ccc(Cc2ccc(NC(=O)C3CC3)c(O)c2)cc1O)C1CC1 was read as Pf growth 96h 10µM, Shiga toxin inh inactive, Pf growth 48h inactive, Cycloheximide cs inactive and HCMV inh inactive.
Screening O=C(NC(=S)Nc1ccc(NC(=O)c2cccs2)cc1)c1cc2ccccc2o1 returned Pf growth 96h inactive, Shiga toxin inh inactive, Pf growth 48h 3.3µM, Cycloheximide cs inactive and HCMV inh inactive.
For COc1cc(CN(CCN(C)C)Cc2ccccc2)ccc1OCc1ccccc1 the results were Pf growth 96h inconclusive, Shiga toxin inh inactive, Pf growth 48h inconclusive, Cycloheximide cs inactive and HCMV inh inactive.
C[C@@]12CCc3occc3[C@H]1CC[C@]13CC(=O)[C@@H](CC[C@H]12)C3 was read as Shiga toxin inh inactive and Cycloheximide cs inactive.
Screening C/C(=N\NC(=O)C(N)=O)c1ccc(O)cc1O returned Pf growth 96h inactive, Shiga toxin inh inactive, Pf growth 48h inactive, Cycloheximide cs 16 and HCMV inh inactive.
O=C(NC1CCCCC1)C1c2ccccc2OCC(=O)N1C1CC1 (stereo not given) was read as HCMV inh inactive.
Screening COc1cccc(NC(=O)c2cccc3c(=O)c4c([nH]c23)CCCC4)c1 returned HCMV inh inactive.
Screening CC(=O)C[C@H]1c2cc(F)ccc2S(=O)(=O)N1c1ccc(N(C)C)cc1 returned HCMV inh inactive.
CCOC(=O)C1=C(CS(=O)(=O)c2ccc(C)cc2)NC(=O)NC1c1ccc(C(C)C)cc1 (stereo not given) was read as HCMV inh inactive.
O=C1c2ccccc2NC(c2ccc(O)cc2)N1/N=C/c1ccc(O)cc1 (stereo not given) was read as Pf growth 96h inactive, Shiga toxin inh 43, Pf growth 48h inactive, Cycloheximide cs 19 and HCMV inh inactive.
For CC(=O)c1ccc(NC(=O)c2ccc3c(c2)N(Cc2cccc(Cl)c2)C(=O)c2ccccc2S3=O)cc1 (stereo not given) the results were HCMV inh inactive.
For COc1ccc(-n2cc(CNCCCn3ccnc3)c(-c3cccc(F)c3)n2)cc1 the results were Pf growth 96h inactive, Shiga toxin inh inactive, Pf growth 48h 1.5µM, Cycloheximide cs inactive and HCMV inh inconclusive.
CC(=O)Nc1ccc(NC(=O)CCCSc2nc3ccccc3[nH]2)cc1 was read as Pf growth 96h inactive, Shiga toxin inh inactive, Pf growth 48h inactive, Cycloheximide cs inactive and HCMV inh inactive.
CCOc1cccc2sc(N(CCCN(C)C)C(=O)c3ccc(S(=O)(=O)N4CCc5ccccc5C4)cc3)nc12 was read as Pf growth 96h inconclusive, Shiga toxin inh inactive, Pf growth 48h inconclusive, Cycloheximide cs inactive and HCMV inh -68.2.
`c1ccc(-c2nc(CSc3nnc(-c4cccs4)o3)cs2)cc1` gave Pf growth 96h inconclusive, Shiga toxin inh inactive, Pf growth 48h inactive, Cycloheximide cs inactive and HCMV inh inactive.
`CS(=O)(=O)N(CC(=O)Nc1ccc(CC#N)cc1)c1ccc(C23CC4CC(CC(C4)C2)C3)cc1` gave Pf growth 96h inconclusive, Shiga toxin inh 77.1, Pf growth 48h 10.4µM, Cycloheximide cs 22.0 and HCMV inh inactive.
For O=C(c1cccs1)N1CCN(C(=O)c2cn(-c3ccccc3)nc2-c2ccccc2)CC1 the results were HCMV inh inactive.
Screening CC1(C)CC(=O)C2=C(C1)NC(Nc1nc3ccccc3o1)=NC2c1ccccn1 (stereo not given) returned Pf growth 96h inconclusive, Shiga toxin inh inactive, Pf growth 48h inconclusive, Cycloheximide cs inactive and HCMV inh inconclusive.
For CCCCn1c(N)c(N(CC(C)C)C(=O)CSCC(=O)Nc2cccc(C)c2)c(=O)[nH]c1=O the results were Pf growth 96h inconclusive, Pf growth 48h 12µM and HCMV inh inactive.
O=C(NC1CCCC1)C(=O)N(Cc1cccnc1)C(C(=O)NCc1ccco1)c1ccccc1F (stereo not given) was read as Pf growth 96h inactive, Shiga toxin inh inactive, Pf growth 48h inactive, Cycloheximide cs inactive and HCMV inh inactive.
For COc1ccc(/C=N/Nc2cc(C)nc(N3CCOCC3)n2)c(OC)c1 the results were Pf growth 96h inactive, Shiga toxin inh inactive, Pf growth 48h inactive, Cycloheximide cs inactive and HCMV inh inactive.
`CCn1c(-c2cccnc2Cl)nc2ccccc21` gave Pf growth 96h inactive, Shiga toxin inh inactive, Pf growth 48h inactive, Cycloheximide cs inactive and HCMV inh inactive.
`CN(C)c1cccc(NC(=O)c2cccc3ccccc23)c1` gave Pf growth 96h inactive, Shiga toxin inh inactive, Pf growth 48h inactive[0.00184 µM], Cycloheximide cs inactive and HCMV inh inactive.
Cc1cc(Nc2ccccc2C)nc(-n2nc(C)cc2C)n1 was read as HCMV inh -69.
For CC(=O)Oc1ccccc1Cn1c(C)c(C(=O)NCc2cccc(Cl)c2)sc1=O the results were HCMV inh inactive.
`CN(C(=O)COC(=O)C1(C)CC1(Cl)Cl)c1c(N)n(Cc2ccccc2)c(=O)[nH]c1=O` (stereo not given) gave Pf growth 96h inactive, Pf growth 48h inactive and HCMV inh inactive.
`CCN(Cc1ccccc1)C(=O)c1cc2c(=O)oc3ccc(C)cc3c2s1` gave Pf growth 96h 4.65µM, Shiga toxin inh inactive, Cycloheximide cs inactive and HCMV inh inactive.
`N=C1S/C(=C\c2cccc3ccccc23)C(=O)N1c1ccc(F)cc1` gave Pf growth 96h inactive, Shiga toxin inh inactive, Pf growth 48h 11.7µM, Cycloheximide cs inactive and HCMV inh -71.3.
Cc1ccc(CN(Cc2ccco2)C(=O)COc2ccccc2C)cc1 was read as HCMV inh inactive.
Cc1ccc(-c2c[n+](Cc3cccc(Cl)c3)c3n2CCC3)cc1 was read as Pf growth 96h inconclusive, Shiga toxin inh inactive, Pf growth 48h inconclusive, Cycloheximide cs inactive and HCMV inh -86.
`Cc1cc(C)c(S(=O)(=O)c2ccccc2)c(OC(=O)c2c(Cl)cc(Cl)cc2Cl)n1` gave Pf growth 96h inactive, Shiga toxin inh inactive, Pf growth 48h 3.7µM, Cycloheximide cs inactive and HCMV inh inactive.
O=C(c1ccco1)N1CCN(c2nnc(-c3ccccc3)c3ccccc23)CC1 was read as Pf growth 96h inconclusive, Shiga toxin inh inactive, Cycloheximide cs inactive and HCMV inh inactive.
